Assay results published in PubChem BioAssay (EPA / NIEHS).
“And” between values parts separate entries of the source, which are not always exact repeats. Identical values can stand only once. Inconclusive results are not listed. Where a structure was tested more than once in an assay, its records may differ in their call. The source made the active and inactive calls. How the source made its calls: active means hit-call score of the fitted dose curve at least 0.9, where 1 is the maximum; inconclusive means response in the unintended direction; inactive means score below 0.9.

Legend:
CDK2 (gene 1017) = CDK2 (gene 1017) (UniProt P24941); assay: NVS_ENZ_hCDK2: NovaScreen (NVS) Enzymatic Assay for human Cyclin-Cependent Kinase 2 (CDK2) (AID 2283144)
In short: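 Cell-free recombinant human CDK2 with fluorescent substrate, product separated by electrophoretic mobility shift; 1 hr read. Primary screen at 25 uM in duplicate, actives retested in concentration-response up to 50 uM; loss of signal versus DMSO.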

[1] = target: human Ephrin type-A Receptor 2 (EphA2), EPHA2 (gene 1969) (UniProt P29317); assay: NVS_ENZ_hEphA2: NovaScreen (NVS) Enzymatic Assay for human Ephrin type-A Receptor 2 (EphA2) (AID 2283155)
In short: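 Cell-free recombinant EphA2 kinase with specific substrate, 1 h, fluorescence with electrophoretic mobility-shift separation of substrate and product. Primary screen at 25 uM in duplicate; hits retested in singleton concentration-response up to 50 uM, referenced to DMSO.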

[2] = target: human Ephrin type-A Receptor 1 (EphA1), EPHA1 (gene 2041) (UniProt P21709); assay: NVS_ENZ_hEphA1: NovaScreen (NVS) Enzymatic Assay for human Ephrin type-A Receptor 1 (EphA1) (AID 2283158);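 further: activity is signal loss versus DMSO meaning EphA1 kinase inhibition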
In short: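 Here the EphA1 protein is recombinant and the substrate fluorescent, with electrophoretic separation before fluorescence detection at 1 hour. Signal loss against DMSO defines activity; plate controls included; follow-up concentration series reach 50 uM.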

[3] = target: human Casein Kinase 1-delta (CK1D), CSNK1D (gene 1453) (UniProt P48730); assay: NVS_ENZ_hCK1D: NovaScreen (NVS) Enzymatic Assay for human Casein Kinase 1-delta (CK1D) (AID 2283148)
In short: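 Recombinant human CK1-delta, cell-free; fluorescent substrate with electrophoretic mobility-shift separation of product, read 1 h after dosing. Single 25 uM duplicate screen, then concentration-response up to 50 uM; loss of signal vs DMSO.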

[4] = target: human Dual Specificity Protein Phosphatase 3 (DUSP3), DUSP3 (gene 1845) (UniProt P51452); assay: NVS_ENZ_hDUSP3: NovaScreen (NVS) Enzymatic Assay for human Dual Specificity Protein Phosphatase 3 (DUSP3) (AID 2283152);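 further: phosphatase activity of recombinant human DUSP3 on a fluorogenic substrate without cells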
In short: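 Cell-free assay with recombinant human DUSP3 and fluorogenic substrate, read by fluorescence intensity. Primary screen ran duplicate at 25 uM; actives followed up in concentration series; loss of signal versus DMSO scored.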

[5] = target: human Ephrin type-B Receptor 1 (EphB1), EPHB1 (gene 2047) (UniProt P54762); assay: NVS_ENZ_hEphB1: NovaScreen (NVS) Enzymatic Assay for human Ephrin type-B Receptor 1 (EphB1) (AID 2283154)
In short: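 Cell-free kinase assay with recombinant enzyme, fluorescent substrate and electrophoretic mobility-shift separation of substrate and product; read 1 h after dosing. Single-concentration duplicate screen at 25 uM; loss of signal versus DMSO baseline.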

[6] = target: human Ephrin type-B Receptor 2 (EphB2), EPHB2 (gene 2048) (UniProt P29323); assay: NVS_ENZ_hEphB2: NovaScreen (NVS) Enzymatic Assay for human Ephrin type-B Receptor 2 (EphB2) (AID 2283156)
In short: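 Recombinant kinase with fluorescent substrate, product separated by electrophoretic mobility shift, read 1 h after dosing. Duplicate 25 uM screen, then singleton concentration-response to 50 uM max; loss of signal versus DMSO.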

[7] = target: human Esterase Plasma (ES), BCHE (gene 590) (UniProt P06276); assay: NVS_ENZ_hES: NovaScreen (NVS) Enzymatic Assay for human Esterase Plasma (ES) (AID 2283157)
In short: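 Chemicals were added to plasma-extracted human enzyme in a cell-free format, and activity was read colorimetrically after 0.25 hour. Activity loss was referenced to DMSO; concentration-response top dose was 50 uM.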

[8] = target: Glycogen synthase kinase-3 beta (Homo sapiens) (UniProt P49841); assay: NVS_ENZ_hGSK3b: NovaScreen (NVS) Enzymatic Assay for human Glycogen Synthase Kinase-3 beta (GSK3b) (AID 2283165)
In short: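 Recombinant enzyme with specific fluorescent substrate, 1 h, product separated by electrophoretic mobility shift. Primary duplicate screen at 25 uM; actives (e.g. 30% inhibition) followed in singleton concentration-response to 50 uM. Signal loss fitted versus DMSO.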

[9] = target: human Fibroblast Growth Factor Receptor 1 (FGFR1), FGFR1 (gene 2260) (UniProt P11362); assay: NVS_ENZ_hFGFR1: NovaScreen (NVS) Enzymatic Assay for human Fibroblast Growth Factor Receptor 1 (FGFR1) (AID 2283159);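 on AC50: hits lower the signal so potencies describe inhibitors of the kinase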
In short: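 Cell-free recombinant kinase with fluorescent substrate, product separated by electrophoretic mobility shift; read 1 hour after dosing, loss of signal relative to DMSO. Initial screen in duplicate at 25 uM, actives followed in concentration series.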

[10] = target: Protein deacetylase HDAC6 (Homo sapiens) (UniProt Q9UBN7); assay: NVS_ENZ_hHDAC6: NovaScreen (NVS) Enzymatic Assay for human Histone Deacetylase 6 (HDAC6) (AID 2283164)
In short: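 Recombinant human HDAC6 with fluorescent substrate, 1 h; product separated from substrate by electrophoretic mobility shift. Primary screen in duplicate at 25 uM; actives retested singly in concentration-response up to 50 uM, fitted relative to DMSO.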

[11] = target: human Aurora Kinase A - serine/threonine-protein Kinase 6 (AurA), AURKA (gene 6790) (UniProt O14965); assay: NVS_ENZ_hAurA: NovaScreen (NVS) Enzymatic Assay for human Aurora Kinase A - serine/threonine-protein Kinase 6 (AurA) (AID 2283142)
In short: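 Cell-free enzymatic assay with human Aurora A, 1 hour after dosing. Fluorescent substrate turnover detected after electrophoretic mobility shift separation of substrate and product. Screened at 25 uM, actives retested in concentration-response up to 50 uM.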

[12] = target: human Caspase 8 (CASP8), CASP8 (gene 841) (UniProt Q14790); assay: NVS_ENZ_hCASP8: NovaScreen (NVS) Enzymatic Assay for human Caspase 8 (CASP8) (AID 2283146)
In short: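 E. coli-expressed enzyme was used in a cell-free fluorogenic substrate assay read 1 h after dosing. Loss of signal was scored relative to DMSO, and the primary screen was run in duplicate at 25 uM.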

[13] = target: human Colony Stimulating Factor 1 Receptor (CSF1R), CSF1R (gene 1436) (UniProt P07333); assay: NVS_ENZ_hCSF1R: NovaScreen (NVS) Enzymatic Assay for human Colony Stimulating Factor 1 Receptor (CSF1R) (AID 2283150)
In short: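 Cell-free recombinant human CSF1R kinase with fluorescent substrate, product separated by electrophoretic mobility shift; read 1 h after dosing. Primary screen at 25 uM in duplicate, actives then in concentration-response up to 50 uM, relative to DMSO.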

[14] = target: human Epidermal Growth Factor Receptor (EGFR), EGFR (gene 1956) (UniProt P00533); assay: NVS_ENZ_hEGFR: NovaScreen (NVS) Enzymatic Assay for human Epidermal Growth Factor Receptor (EGFR) (AID 2283151)
In short: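 Cell-free kinase assay, fluorescence plus electrophoretic mobility shift separating substrate and product, read 1 hour after dosing; loss of signal vs DMSO. Duplicate screen at 25 uM, then concentration-response to 50 uM.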

[15] = target: human Elastase, ELANE (gene 1991) (UniProt P08246); assay: NVS_ENZ_hElastase: NovaScreen (NVS) Enzymatic Assay for human Elastase (AID 2283153)
In short: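 Cell-free elastase from human neutrophils, 1.5 h after dosing, activity read by absorbance. Primary screen in duplicate at 25 uM; hits (e.g., 30% inhibition) rerun in singleton concentration-response up to 50 uM, fitted versus DMSO.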

[16] = target: human FYN Proto-Oncogene, Src family Tyrosine Kinase (Fyn), FYN (gene 2534) (UniProt P06241); assay: NVS_ENZ_hFyn: NovaScreen (NVS) Enzymatic Assay for human FYN Proto-Oncogene, Src family Tyrosine Kinase (Fyn) (AID 2283161)
In short: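 Recombinant enzyme with fluorescent substrate, product separated by electrophoretic mobility shift; read 1 h after dosing. Duplicate 25 uM single-point screen, actives retested in concentration series; loss of signal vs DMSO.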

[17] = target: Histone deacetylase 3 (Homo sapiens) (UniProt O15379); assay: NVS_ENZ_hHDAC3: NovaScreen (NVS) Enzymatic Assay for human Histone Deacetylase 3 (HDAC3) (AID 2283163)
In short: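 Recombinant human HDAC3 with fluorescent substrate, 1 h after dosing; product separated from substrate by electrophoretic mobility shift and read by fluorescence. Primary screen at 25 uM in duplicate; actives (e.g. ≥30% inhibition) retested in concentration-response up to 50 uM.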

[18] = target: human IkappaB Kinase alpha (IKKa), CHUK (gene 1147) (UniProt O15111); assay: NVS_ENZ_hIKKa: NovaScreen (NVS) Enzymatic Assay for human IkappaB Kinase alpha (IKKa) (AID 2283167)
In short: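 Cell-free recombinant human IKKa with fluorescent substrate, product separated by electrophoretic mobility shift; read 1 hour after dosing. Primary screen duplicate at 25 uM, actives then concentration-response up to 50 uM; loss of signal relative to DMSO.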

[19] = target: human Casein Kinase 2- alpha 2 beta 2 (CK2a2b2), CSNK2A1 (gene 1457) (UniProt P68400); assay: NVS_ENZ_hCK2a2b2: NovaScreen (NVS) Enzymatic Assay for human Casein Kinase 2- alpha 2 beta 2 (CK2a2b2) (AID 2283147)
In short: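 Cell-free recombinant CK2 α2β2 holoenzyme with a fluorescent peptide substrate; product separated by electrophoretic mobility shift and read 1 h after dosing. Single-point screen at 25 uM in duplicate; actives were followed with concentration-response up to 50 uM versus DMSO.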

human Caspase 8 (CASP8), CASP8 (gene 841), sequence (Q14790 whole entry, looked up): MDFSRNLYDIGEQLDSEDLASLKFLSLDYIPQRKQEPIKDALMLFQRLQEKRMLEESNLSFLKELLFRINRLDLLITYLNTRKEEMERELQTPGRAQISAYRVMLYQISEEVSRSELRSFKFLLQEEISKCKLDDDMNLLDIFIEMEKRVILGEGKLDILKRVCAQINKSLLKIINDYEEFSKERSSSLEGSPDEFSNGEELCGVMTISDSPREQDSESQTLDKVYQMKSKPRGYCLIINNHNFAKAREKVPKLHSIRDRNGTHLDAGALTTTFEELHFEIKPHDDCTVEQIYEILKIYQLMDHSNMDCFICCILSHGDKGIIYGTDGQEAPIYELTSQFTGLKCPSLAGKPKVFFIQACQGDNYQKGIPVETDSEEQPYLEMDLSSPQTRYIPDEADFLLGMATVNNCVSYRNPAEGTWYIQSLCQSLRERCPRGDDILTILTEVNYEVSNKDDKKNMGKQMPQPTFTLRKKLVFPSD
human Ephrin type-A Receptor 2 (EphA2), EPHA2 (gene 1969), sequence (P29317 whole entry, looked up): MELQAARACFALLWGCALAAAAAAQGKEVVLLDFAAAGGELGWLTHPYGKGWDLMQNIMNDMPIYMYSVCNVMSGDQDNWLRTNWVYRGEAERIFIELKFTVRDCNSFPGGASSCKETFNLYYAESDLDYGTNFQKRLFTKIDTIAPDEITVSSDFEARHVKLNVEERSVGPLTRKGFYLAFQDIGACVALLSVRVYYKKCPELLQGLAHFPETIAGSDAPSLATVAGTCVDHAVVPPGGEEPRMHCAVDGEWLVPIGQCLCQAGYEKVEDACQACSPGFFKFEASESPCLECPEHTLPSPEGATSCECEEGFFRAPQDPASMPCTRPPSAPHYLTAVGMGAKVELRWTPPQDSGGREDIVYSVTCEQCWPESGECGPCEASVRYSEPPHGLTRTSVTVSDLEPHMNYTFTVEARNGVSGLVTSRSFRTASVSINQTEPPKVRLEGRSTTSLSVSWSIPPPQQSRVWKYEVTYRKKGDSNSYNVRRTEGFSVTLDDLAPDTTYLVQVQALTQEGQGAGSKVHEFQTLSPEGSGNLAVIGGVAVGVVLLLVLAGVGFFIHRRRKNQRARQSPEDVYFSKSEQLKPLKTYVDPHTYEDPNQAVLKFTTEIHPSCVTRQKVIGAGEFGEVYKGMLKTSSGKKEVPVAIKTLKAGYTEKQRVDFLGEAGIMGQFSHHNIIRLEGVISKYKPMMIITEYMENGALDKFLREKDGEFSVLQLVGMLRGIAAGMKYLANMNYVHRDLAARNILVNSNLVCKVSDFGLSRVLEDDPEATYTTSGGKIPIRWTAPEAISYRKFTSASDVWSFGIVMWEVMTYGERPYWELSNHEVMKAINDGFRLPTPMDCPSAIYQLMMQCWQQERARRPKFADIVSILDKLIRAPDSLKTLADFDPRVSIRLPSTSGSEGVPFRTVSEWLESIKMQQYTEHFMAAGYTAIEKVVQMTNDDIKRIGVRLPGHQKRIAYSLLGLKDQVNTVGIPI
human Casein Kinase 1-delta (CK1D), CSNK1D (gene 1453), sequence (P48730 whole entry, looked up): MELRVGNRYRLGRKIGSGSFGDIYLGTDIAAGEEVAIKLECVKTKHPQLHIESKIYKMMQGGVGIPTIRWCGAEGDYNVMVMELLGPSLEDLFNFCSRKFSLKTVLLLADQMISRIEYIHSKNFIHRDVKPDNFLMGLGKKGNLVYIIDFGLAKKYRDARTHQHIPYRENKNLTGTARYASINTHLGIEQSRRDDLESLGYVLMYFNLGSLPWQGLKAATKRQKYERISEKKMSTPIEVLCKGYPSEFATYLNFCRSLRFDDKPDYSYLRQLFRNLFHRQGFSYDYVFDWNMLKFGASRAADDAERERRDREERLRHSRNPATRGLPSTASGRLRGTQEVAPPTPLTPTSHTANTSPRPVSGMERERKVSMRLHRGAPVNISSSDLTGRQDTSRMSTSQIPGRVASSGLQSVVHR
human Esterase Plasma (ES), BCHE (gene 590), sequence (P06276 whole entry, looked up): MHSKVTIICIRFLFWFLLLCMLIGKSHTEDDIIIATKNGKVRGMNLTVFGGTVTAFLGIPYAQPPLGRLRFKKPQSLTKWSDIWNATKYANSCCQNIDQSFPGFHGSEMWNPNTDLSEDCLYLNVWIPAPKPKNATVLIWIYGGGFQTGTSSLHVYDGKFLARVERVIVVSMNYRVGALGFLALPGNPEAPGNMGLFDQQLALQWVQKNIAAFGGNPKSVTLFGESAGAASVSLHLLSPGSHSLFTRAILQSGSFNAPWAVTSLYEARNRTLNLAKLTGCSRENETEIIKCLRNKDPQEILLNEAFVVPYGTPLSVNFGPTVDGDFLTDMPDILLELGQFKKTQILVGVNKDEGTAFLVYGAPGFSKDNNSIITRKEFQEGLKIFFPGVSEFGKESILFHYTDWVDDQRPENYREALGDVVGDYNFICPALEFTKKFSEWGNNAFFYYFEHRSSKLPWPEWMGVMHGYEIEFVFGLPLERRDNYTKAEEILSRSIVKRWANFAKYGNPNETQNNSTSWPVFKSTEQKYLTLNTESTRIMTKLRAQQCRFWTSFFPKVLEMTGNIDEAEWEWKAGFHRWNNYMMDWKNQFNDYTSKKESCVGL
Histone deacetylase 3 (Homo sapiens), sequence (O15379 whole entry, looked up): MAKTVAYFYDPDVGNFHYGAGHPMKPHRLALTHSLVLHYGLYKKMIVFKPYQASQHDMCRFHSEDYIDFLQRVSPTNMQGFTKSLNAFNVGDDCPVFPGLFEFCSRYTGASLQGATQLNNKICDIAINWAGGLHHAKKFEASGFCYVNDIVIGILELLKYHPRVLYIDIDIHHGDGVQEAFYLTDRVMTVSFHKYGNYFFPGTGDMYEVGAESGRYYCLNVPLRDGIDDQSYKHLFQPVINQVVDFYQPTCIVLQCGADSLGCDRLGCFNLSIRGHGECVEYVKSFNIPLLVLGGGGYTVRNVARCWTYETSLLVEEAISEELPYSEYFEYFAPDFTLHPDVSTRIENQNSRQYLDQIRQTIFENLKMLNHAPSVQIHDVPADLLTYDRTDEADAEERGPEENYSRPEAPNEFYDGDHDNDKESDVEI
Glycogen synthase kinase-3 beta (Homo sapiens), sequence (P49841 whole entry, looked up): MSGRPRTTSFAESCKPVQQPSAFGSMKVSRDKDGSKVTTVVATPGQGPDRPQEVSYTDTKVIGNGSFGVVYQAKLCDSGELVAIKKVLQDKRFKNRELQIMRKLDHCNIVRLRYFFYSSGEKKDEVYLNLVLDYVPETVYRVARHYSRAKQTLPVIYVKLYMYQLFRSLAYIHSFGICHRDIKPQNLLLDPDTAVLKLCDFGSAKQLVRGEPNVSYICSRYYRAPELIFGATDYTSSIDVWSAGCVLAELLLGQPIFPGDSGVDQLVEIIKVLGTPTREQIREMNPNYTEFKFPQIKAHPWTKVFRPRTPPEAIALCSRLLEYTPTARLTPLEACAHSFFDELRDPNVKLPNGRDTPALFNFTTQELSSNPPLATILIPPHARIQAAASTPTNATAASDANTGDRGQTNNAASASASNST
human Fibroblast Growth Factor Receptor 1 (FGFR1), FGFR1 (gene 2260), sequence (P11362 whole entry, looked up): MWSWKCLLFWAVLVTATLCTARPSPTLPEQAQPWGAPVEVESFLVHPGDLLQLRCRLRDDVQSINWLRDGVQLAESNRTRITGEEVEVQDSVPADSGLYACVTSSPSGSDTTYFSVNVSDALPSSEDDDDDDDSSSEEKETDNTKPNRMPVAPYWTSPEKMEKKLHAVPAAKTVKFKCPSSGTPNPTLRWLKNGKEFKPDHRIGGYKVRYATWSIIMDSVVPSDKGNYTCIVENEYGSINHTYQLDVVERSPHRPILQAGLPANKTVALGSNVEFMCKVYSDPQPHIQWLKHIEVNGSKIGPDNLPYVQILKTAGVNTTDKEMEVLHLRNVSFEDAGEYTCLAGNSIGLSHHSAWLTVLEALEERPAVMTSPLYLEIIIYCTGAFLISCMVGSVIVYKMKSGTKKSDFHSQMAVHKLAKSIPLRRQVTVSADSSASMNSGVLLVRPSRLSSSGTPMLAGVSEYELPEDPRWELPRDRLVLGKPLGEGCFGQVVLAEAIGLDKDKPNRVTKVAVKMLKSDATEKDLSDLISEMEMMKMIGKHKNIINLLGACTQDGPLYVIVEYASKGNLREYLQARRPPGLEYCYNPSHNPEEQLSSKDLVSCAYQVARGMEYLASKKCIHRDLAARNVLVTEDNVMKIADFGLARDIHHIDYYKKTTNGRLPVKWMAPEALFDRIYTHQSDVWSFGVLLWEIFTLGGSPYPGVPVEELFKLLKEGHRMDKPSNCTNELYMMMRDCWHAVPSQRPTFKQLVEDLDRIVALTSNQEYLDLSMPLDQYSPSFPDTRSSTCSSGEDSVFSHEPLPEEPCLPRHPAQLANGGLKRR
human Elastase, ELANE (gene 1991), sequence (P08246 whole entry, looked up): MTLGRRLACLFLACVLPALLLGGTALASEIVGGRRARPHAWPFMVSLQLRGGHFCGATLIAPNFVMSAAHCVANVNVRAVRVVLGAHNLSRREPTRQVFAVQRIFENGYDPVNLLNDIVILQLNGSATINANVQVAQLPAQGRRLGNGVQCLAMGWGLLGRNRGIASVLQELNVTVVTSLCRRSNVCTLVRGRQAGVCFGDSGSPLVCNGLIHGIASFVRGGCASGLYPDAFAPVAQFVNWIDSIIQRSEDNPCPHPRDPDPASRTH
human Aurora Kinase A - serine/threonine-protein Kinase 6 (AurA), AURKA (gene 6790), sequence (O14965 whole entry, looked up): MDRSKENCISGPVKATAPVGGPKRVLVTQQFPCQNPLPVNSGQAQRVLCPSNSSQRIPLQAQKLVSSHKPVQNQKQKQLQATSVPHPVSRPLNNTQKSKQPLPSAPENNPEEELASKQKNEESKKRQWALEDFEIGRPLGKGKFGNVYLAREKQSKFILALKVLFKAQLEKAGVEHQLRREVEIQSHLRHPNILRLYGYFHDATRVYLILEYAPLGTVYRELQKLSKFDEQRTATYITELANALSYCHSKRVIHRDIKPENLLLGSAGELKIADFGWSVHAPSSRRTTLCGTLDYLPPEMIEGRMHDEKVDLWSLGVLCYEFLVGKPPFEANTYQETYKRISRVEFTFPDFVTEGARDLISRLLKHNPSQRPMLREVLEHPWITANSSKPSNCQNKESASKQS
human Dual Specificity Protein Phosphatase 3 (DUSP3), DUSP3 (gene 1845), sequence (P51452 whole entry, looked up): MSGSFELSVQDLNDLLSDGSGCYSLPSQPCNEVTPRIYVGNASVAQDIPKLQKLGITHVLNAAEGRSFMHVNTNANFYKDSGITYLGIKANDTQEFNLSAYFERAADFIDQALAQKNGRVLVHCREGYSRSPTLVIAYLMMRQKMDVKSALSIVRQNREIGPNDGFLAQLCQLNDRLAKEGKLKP

In the case of `CN1CSC(=S)N(C)C1`, the outcome (CDK2 (gene 1017)) is reported as “inactive”.

In the case of `O=[N+]([O-])/N=C1\NCCN1Cc1ccc(Cl)nc1`, the outcome [1] is reported as “inactive” and the outcome [2] is reported as “inactive”.

`Oc1ccc(Cl)cc1Cc1ccccc1` was tested, and the AC50 [3] was 25.2 µM (active) and 21.9 µM (active), the outcome [4] was “inactive” and the outcome [5] was “inactive”. For the same compound, the outcome [1] was “inactive”, the outcome [6] was “inactive” and the outcome [7] was “inactive”. For the same compound, the outcome [8] was “inactive”.

`ClC1C(Cl)C(Cl)C(Cl)C(Cl)C1Cl` (stereo not given) was tested, and the outcome [2] was “inactive”, the outcome [9] was “inactive” and the AC50 [10] was 0.00517 µM (active).

With `O=S(=O)(O)C(F)(F)C(F)(F)C(F)(F)C(F)(F)C(F)(F)C(F)(F)C(F)(F)C(F)(F)F` the AC50 [11] was 25.4 µM (active) and 27.4 µM (active), the outcome [12] was “inactive” and the AC50 [3] was 22 µM (active) and 39 µM (active). The AC50 [13] was 18.6 µM (active) and 43.9 µM (active), the AC50 [14] was 25 µM (active) and 17.4 µM (active) and the AC50 [4] was 35.6 µM (active). For the same compound, the outcome [4] was “inactive”, the outcome [15] was “inactive” and the AC50 [1] was 15.8 µM (active). The AC50 [9] was 39.7 µM (active) and 24.3 µM (active), the AC50 [16] was 47 µM (active) and the AC50 [17] was 17.4 µM (active) and 10.3 µM (active). The AC50 [8] was 39.3 µM (active) and the AC50 [18] was 27.2 µM (active) and 25.9 µM (active).

`COP(=O)(OC)OC=C(Cl)Cl` was tested, and the AC50 [7] was 7.13 µM (active).

In the case of `CCOCN(C(=O)CCl)c1c(C)cccc1CC`, the outcome [6] is reported as “inactive”.

`COP(=S)(OC)Oc1ccc([N+](=O)[O-])cc1` was tested, and the outcome [15] was “inactive” and the outcome [7] was “inactive”.

With `C[C@H]1[C@H](c2ccc(Cl)cc2)SC(=O)N1C(=O)NC1CCCCC1` the outcome [12] was “inactive”.

For `O=C(Nc1ccccc1)Nc1cnns1`, the outcome [11] was “inactive” and the AC50 [19] was 10.9 µM (active).

For `O=C(NC(=O)c1c(F)cccc1F)Nc1ccc(OC(F)(F)C(F)OC(F)(F)F)c(Cl)c1` (stereo not given), the outcome [15] was “inactive” and the outcome [17] was “inactive”.

`COC(=O)c1ccccc1S(=O)(=O)NC(=O)N(C)c1nc(C)nc(OC)n1` was tested, and the outcome [16] was “inactive”.

With `O=C(O)CCCOc1ccc(Cl)cc1Cl` the AC50 [19] was 19 µM (active).

In the case of `O=C1c2ccccc2C(=O)N1SC(Cl)(Cl)Cl`, the outcome [12] is reported as “inactive”.

In the case of `CC(C)OC(=O)Nc1cccc(Cl)c1`, the outcome [7] is reported as “inactive”.
